# An excerpt weighted towards active compounds, which were near 12% of everything screened.
# HP1b chromo inh = HP1-beta chromodomain-methylated histone interaction inhibition; AlphaScreen HP1-beta / biotin-H3K9me3 peptide binding; AID 540317; Potency, µM (top dose mostly 114 µM), for inactives: top-dose activity change, negative = inhibition, most hits filed as inhibitors; hit rate 0.56% among 390,000; P83916; note: nearly all actives have a fitted effect of over 70% in size
# Target sequence (P83916 whole entry, looked up): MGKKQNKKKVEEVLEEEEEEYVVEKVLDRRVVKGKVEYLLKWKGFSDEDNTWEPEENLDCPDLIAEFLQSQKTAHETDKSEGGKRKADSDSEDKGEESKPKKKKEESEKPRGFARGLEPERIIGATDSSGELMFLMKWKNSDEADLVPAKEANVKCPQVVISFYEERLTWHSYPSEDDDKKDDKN
#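 AlphaScreen: HP1-beta (50 nM) preformed 30 min with biotin-H3(1-18)K9me3 peptide (50 nM) in PBS pH 7.4, 0.01% Tween-20. Compound added for 30 min at RT, then streptavidin donor/nickel chelate acceptor beads (10 ug/mL) for 30 min.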
# BAZ2B block = inhibitors of human BAZ2B bromodomain; Q9UIF8; AlphaScreen BAZ2B-H3K14Ac peptide displacement; Potency, µM (top dose mostly 114 µM), inactives show at the highest dose activity change, negative = inhibition, hits mostly inhibitors; hit rate 4.4% among 360,000; note: % is set by controls: 0 for no effect and ±100 for the full control effect; nearly all actives have a fitted effect of over 60% in size
#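 AlphaScreen displacement: compounds (up to 110uM) incubated 30 min at room temperature with a preformed 50 nM BAZ2B/50 nM biotinylated H3K14Ac peptide complex in PBS pH 7.4 with Tween-20. Donor and acceptor beads at 10 ug/mL final added, 20 min light-protected before reading.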
# JMJD2A Tudor = JMJD2A Tudor domain (human) inhibition. AlphaScreen JMJD2A-Tudor / H3K4me3 peptide binding. O75164. hit rate 4.4% among 390,000. Potency, µM (titrated, usually from 114 µM), for inactives: top-dose activity change, negative = inhibition, hits mostly inhibitors; note: % is set by controls: 0 for no effect and ±100 for the full control effect; nearly all actives have a fitted effect of over 50% in size
# Sfp PPTase inh = inhibitors of Bacillus subtilis Sfp phosphopantetheinyl transferase; hit rate 3.5% among 310,000; Potency, µM, for the others: largest response in the series, negative = inhibition, hits mostly inhibitors; Biochemical Sfp PPTase activity, qHTS; Q9F4F7;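 note: the enzyme is Sfp with the accession as filed and its product quenches rhodamine fluorescence; 0% = enzyme reaction without inhibitor and -100% = no enzyme wells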
#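 With Hepes-Na pH 7.6 buffer containing 10 mM MgCl2, Sfp (15 nM) modified BHQ-2-YbbR (12.5 uM) using rhodamine-CoA (5 uM). Two reads 30 minutes apart at 525/598 nm yielded each well's rate.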
# G9a block = blocks human histone lysine methyltransferase G9a; Potency, µM (top dose mostly 102 µM), without a hit: at the top dose activity, negative = inhibition, hits mostly inhibitors; G9a H3K9 monomethylation, AlphaScreen, 2 h; hit rate 8.8% among 350,000; note: % is set by controls: 0 for no effect and ±100 for the full control effect; nearly all actives have a fitted effect of over 75% in size
# Target sequence (Q96KQ7 913-1193 limits assumed): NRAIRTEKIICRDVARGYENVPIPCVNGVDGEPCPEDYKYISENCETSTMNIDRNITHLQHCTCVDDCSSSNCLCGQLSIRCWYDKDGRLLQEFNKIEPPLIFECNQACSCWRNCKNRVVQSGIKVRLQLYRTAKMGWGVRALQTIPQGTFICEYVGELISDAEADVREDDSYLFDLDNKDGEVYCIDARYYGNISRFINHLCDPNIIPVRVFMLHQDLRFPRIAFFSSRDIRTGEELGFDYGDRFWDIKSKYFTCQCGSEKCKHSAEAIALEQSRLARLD
#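 Signal arises when biotinylated H3K9 peptide, once monomethylated, bridges streptavidin donor and antibody-captured acceptor beads. Enzyme at 20 nM was preincubated 15 min with test compounds; peptide 500 nM and SAM 20 uM then reacted for 2 h.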
# An asterisk follows results filed as active; ? = inconclusive; . = no result shown; ! = not confirmed by another sample; [ ] = dose if it differs, or a comment. Calls come from the whole dose curve; as a rule, active = well fitted curve in the direction sought with a large enough effect; inconclusive = small, poorly fitted or top-dose-only effect, or another doubt; inactive = no such curve, though single readings can be large; an effect the other way counts as inactive or inconclusive. Potency is the fitted concentration of half-maximal effect.
SMILES,HP1b chromo inh,BAZ2B block,JMJD2A Tudor,Sfp PPTase inh,G9a block
Cn1c(=O)c([N+](=O)[O-])c(-n2ccnc2)c2ccccc21,7%,-14%,-20%,56µM*,?
COc1ccc(CN(C(=O)/C=C/c2ccco2)C2CCS(=O)(=O)C2)cc1OC (centres undefined),23%,?,-15%,50µM*,40µM*
COc1ccc2cc(C)c3nnc(SCC(=O)Nc4cc(OC)c(OC)cc4C(=O)O)n3c2c1,16%,-22%,-24%,-13%,40µM*
CCOCc1nnc(NC(=O)c2c(OC)cccc2OC)s1,27%,-26%,-25%,-9%,?
COc1cc(C(=S)N2CCC(C(N)=O)CC2)ccc1O,-17%,6%,-3%[11.4 µM],20µM*,?
O=C(CN1CCN(C(=O)c2ccco2)CC1)Nc1ccc(Cl)c(S(=O)(=O)N2CCOCC2)c1,24%,.,-5%,-1%,56µM*
CCSc1ccc2c(c1)N(CCCN1CCN(C)CC1)c1ccccc1S2,?,35µM*,40µM*,-9%,14µM*
COc1ccc(-n2cc(-c3ccccc3)c3c(NC4CCCC4)ncnc32)cc1,11%,?,?,.,-44%[59 µM]
O=C(Nc1ccccc1)c1ccc(-c2ccccc2Cl)o1,25%,-4%,8%,11%,50µM*
COc1ccc(CCN(C)CCCOc2ccc(S(=O)(=O)c3[nH]c4ccccc4c3C(C)C)cc2)cc1OC,.,.,.,40µM*,.
Oc1cccc(C(Nc2nccs2)c2ccc3cccnc3c2O)c1 (centres undefined),?,28µM*,32µM*,8%,?
O=C(COc1ccc(Cl)cc1)Nc1ccc(C(=O)O)cc1NC(=O)COc1ccc(Cl)cc1,21%,50µM*,-21%,17%,1%
Cc1ccc(CSc2nc3c(c(=O)[nH]c(=O)n3C)n2CCC(C)C)cc1,25%,15%,-14%,0%,0%
Cc1nnsc1NC(=O)OCC(C)C,30%,-1%,13%,9%,8%
COc1ccc(CNc2ccc(N3CCOCC3)cc2)cc1,-18%,-11%,?,-25%,.
COc1ccc(S(=O)(=O)Nc2cccc(C)n2)c2ccccc12,26%,9%,-13%,18%,13%[59 µM]
CN(C)S(=O)(=O)c1ccc(NC(=O)CSc2nnnn2C)cc1,14%,-17%,-14%,?,32µM*
CCCCc1n[nH]c(=S)n1Cc1ccc(Cl)cc1,19%,-12%,?,-13%,3.5µM*
COCCn1c(-c2ccc(OC)cc2)cnc1N,-6%,?,?,4%,?
COc1cccc(CN(C(=O)c2ccco2)C2CCS(=O)(=O)C2)c1 (centres undefined),26%,1%,-6%,3%,.
O=C(NC(=S)N1CCN(c2ccccn2)CC1)c1ccco1,11%,?,-12%,-27%,56µM*
COc1cc(Cl)c(C)cc1NC(=O)CSc1sc2c(O)cc(=O)[nH]c2c1C#N,1%,40µM*,56µM*,?,?
Cc1noc(-c2ccc(-c3noc(-c4ccc(C(F)(F)F)cc4)n3)cc2)n1,9%[57 µM],7%,-12%,.,26%[59 µM]
CCn1c(-c2ccco2)n[nH]c1=S,-22%,3%,-2%[11.4 µM],-13%,3.5µM*
Cc1ccc(S(=O)(=O)N2CCCC(C(=O)N(Cc3cccs3)C3CC3)C2)cc1 (centres undefined),33%,.,8%,11%,0%[59 µM]
SMILES,HP1b chromo inh,BAZ2B block,JMJD2A Tudor,Sfp PPTase inh,G9a block
COC(=O)Cc1c(C)nc2nc(Cc3ccccc3)[nH]n2c1=O,51%,-6%,1%,15%,7%[12.7 µM]
COc1ccc(S(=O)(=O)Cc2ccc(C(=O)N3CCN(C(=O)c4ccco4)CC3)o2)cc1,40%,-3%,-7%,0%,?
O=C1C2CC=C(Cl)CC2C(=O)N1CCCCCCN1C(=O)C2CC=C(Cl)CC2C1=O (centres undefined),?,45µM*,45µM*,0%,11µM*
O=C1NC(=O)c2cc(Nc3ccc(F)cc3)c(Nc3ccc(F)cc3)cc21,.,.,.,?,14µM*
CC(C)COP(=O)(c1ccc(N(C)C)cc1)C(O)c1ccccc1 (centres undefined),9%[57 µM],-14%,-12%,12%,-2%
COc1cc(/C=N/N2CCN(c3ccc(Cl)cc3)CC2)cc(OC)c1OC(C)=O,9%,0%,-6%,3%,.
O=C(CSc1nnc2ccccn12)N1CCc2ccccc2C1,35%,7%,-7%,0%,?
O=C(Oc1oc(-c2ccco2)nc1C=Nc1ccccc1)c1ccco1,33%,-5%,-14%,11µM*,?
COc1ccc(C2C(C(=O)c3ccco3)=C(O)C(=O)N2c2nnc(C)s2)cc1OC (centres undefined),-6%,-3%,25µM*,-23%,50µM*
CN1CCCC(CN2c3ccccc3Sc3ccccc32)C1 (centres undefined),11%,-39%,-35%,4%,-9%[12.7 µM]
CCN(CC)c1cc(Oc2ccccc2)ncn1,12%,6%,-4%,18%,-2%[59 µM]
CN(CC(=O)Nc1ccc(F)c(F)c1)S(=O)(=O)c1cccc2cccnc12,20%[57 µM],-1%,-10%,11%,6%
COc1ccc(C(=O)C2CCCN(C(=O)Cn3ccc(C)n3)C2)cc1OC (centres undefined),15%,1%,-11%,-8%,18%[0.501 µM]
C/C(=N\NC(=O)C1CC1)c1cccs1,29%,-4%,3%,24%,6%
COc1cccc(C2=CC(c3ccc(OC)c(OC)c3)NC(=S)N2)c1 (centres undefined),46%,?,-19%,5%,.
CN1CCN(NC(=O)CN2C(=O)/C(=C/c3ccccc3Cl)SC2=S)CC1,-11%,?,?,?,?
CCOC(=O)N1CCN(CCC(=O)Nc2cc(C)ccc2C)CC1,?,-10%,2%,1%,50µM*!
O=c1cc(-c2ccc(O)cc2)oc2c([C@@H]3O[C@H](CO)[C@@H](O)[C@H](O)[C@H]3O)c(O)c([C@@H]3O[C@H](CO)[C@@H](O)[C@H](O)[C@H]3O)c(O)c12,17%,-17%,-14%,1%,?
CCCN(C(=O)CSc1n[nH]c(-c2ccc(OC)cc2)n1)c1c(N)n(Cc2ccccc2)c(=O)[nH]c1=O,22%,2%,-14%,.,45µM*
COC(=O)C1=C(C)N(C)C(=O)NC1c1cc2c(cc1[N+](=O)[O-])OCO2 (centres undefined),29%,50µM*,-2%,14µM*,?
COc1ccc(C2C3=C(Nc4ncnn42)c2ccccc2CC3)cc1OC (centres undefined),.,-8%,.,-3%,?
Cc1cc(Br)cc2c1N(Cc1ccccc1OC(C)C)C(=O)C2=O,?,6.3µM*,18µM*,.,8.9µM*
CC1(C)OCC(CSC2=C(SCC3COC(C)(C)O3)C(=O)c3ncccc3C2=O)O1 (centres undefined),.,.,.,1.3µM*,.
O=C(CSc1ccccn1)c1ccc(F)cc1,1%,10%,-15%,?,?
CCN(CCNC(=O)C1CC(=O)N(CCc2ccccc2)C1)c1ccccc1 (centres undefined),0%,?,-20%,1%,33%[0.501 µM]

# High-throughput results: PubChem, National Center for Advancing Translational Sciences (NCATS)
